# Bioassay records (PubChem BioAssay)
# TDP43 rescue = qHTS of TDP-43 Inhibitors | AID 652104, 2013 | TDP-43 expressing yeast growth rescue, BacTiter-Glo, 24 h | 410,000 tested, 1.8% active | Potency, µM (top dose mostly 46.1 µM), inactives show top-dose growth rescue (activation), most hits filed as activators; further: % of control where 0% means no effect; nearly all actives have a fitted effect of over 50% in size
#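 In this qHTS, compounds that restore growth of yeast expressing TDP-43 appear as activators. Cells (OD600=0.02, galactose medium, raffinose-pregrown) are incubated with compound 24 hr at 30 deg C and growth is quantified by BacTiter-Glo.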
# FUS yeast rescue = qHTS for Suppressors of FUS Proteinopathy: Primary screen using FUS-linked yeast assay; AID 1347120, 2019; Potency, µM (titrated, usually from 76.6 µM), hits mostly activators; 390,000 tested, 0.24% active; S. cerevisiae FUS-expressing, growth rescue, OD600, 24 h;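 further: plate controls were DMSO vehicle for no effect and reference control for full effect; nearly all actives have a fitted effect of over 55% in size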
#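 Quantitative HTS measuring growth restoration of FUS-toxic yeast. Galactose-induced cells (OD 0.005) were exposed 24hr at 30C to compounds at several concentrations, then absorbance at 600 nm was recorded.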
# aSyn yeast inh = qHTS of alpha-syn Inhibitors; Yeast expressing alpha-synuclein, growth rescue, BacTiter-Glo, 24 h; Potency, µM (highest dose often 46.1 µM), inactives show at the highest dose growth rescue (activation), most hits filed as activators; 370,000 tested, 0.14% active; AID 652106, 2013; further: % of control where 0% means no effect; nearly all actives have a fitted effect of over 65% in size
#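 Galactose-induced alpha-syn yeast (OD600=0.02, raffinose-pregrown) + pinned cpd, 24 hr, 30 deg C; growth by BacTiter-Glo luminescence. Growth restoration scores as activation.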
# Abeta rescue = qHTS for compounds that reverse cellular toxicity of Amyloid beta (A-beta) peptide in yeast: Primary Screen; Potency, µM (series often up to 46.1 µM), usual class: activators; 410,000 tested, 0.063% active; AID 1347071, 2019; yeast expressing A-beta42, growth rescue, OD600, 48 h; response scale: 0% DMSO, 100% iron-clioquinol control; further: nearly all actives have a fitted effect of over 55% in size
#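 Yeast A-beta toxicity model in growth medium with pinned compounds, 48 h at 30 C; growth read as absorbance at 600 nm. Normalized to FeCl3/clioquinol equimolar mix (positive) and DMSO (negative).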
# Mito fusion act = qHTS Assay for Small Molecule Inhibitors of Mitochondrial Division or Activators of Mitochondrial Fusion; S. cerevisiae fusion-defective mutant growth rescue, CellTiterGlo 48 h; Potency, µM (series often up to 46.1 µM), for the others: top-dose growth rescue (activation), actives largely listed as activators; 320,000 tested, 0.23% active; further: % of control where 0% means no effect; nearly all actives have a fitted effect of over 45% in size
#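 Compounds are tested for their ability to restore growth of mitochondrial fusion-defective yeast strains at non-permissive 37C in YPEG medium over 48 hours. Viability is quantified by luciferase luminescence.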
# The depositor's hits bear a star; i = inactive; ? = inconclusive; nt = not tested or not shown; [ ] = another dose, or the depositor's remark. The list is not random: actives were taken first. Their share in the collection is about 2.2%. The call rests on the fitted dose curve; in most records, active means well fitted curve in the direction sought with a large enough effect; inconclusive means small, poorly fitted or top-dose-only effect, or another doubt; inactive means no such curve, though single readings can be large; an effect the other way counts as inactive or inconclusive. Potency means the concentration at half of the fitted maximal effect.
SMILES,TDP43 rescue,FUS yeast rescue,aSyn yeast inh,Abeta rescue,Mito fusion act
Nn1c(SCc2cccc3ccccc23)nnc1-c1cc(-c2ccc(Cl)cc2)n[nH]1,nt,i,nt,nt,nt
CCC(C)Sc1ccc([C@@H]2[C@@H]3C(=O)N(C)C(=O)[C@@H]3[C@]3(C(=O)OC)CCCCN23)cc1OC (some centres not stated),?,i,16%,i,12%
Cc1cccc(NC(=O)c2ccc(N3CCCCC3)c([N+](=O)[O-])c2)n1,3.5µM*,nt,-13%,i,-22%
COC(=O)[C@]12C[C@H](CC(=O)NCC34CC5CC(CC(C5)C3)C4)C(=O)N(Cc3ccco3)C1=C[C@H](C(C)C)O[C@@H]2C1CC1,nt,25µM*,nt,nt,nt
COc1cccc(NC(=O)c2nc(SC)ncc2Cl)c1,2%,i,-15%,i,4%
N#CC(c1ccc(Cl)nn1)c1ccc(Cl)cc1Cl (configuration not stated),13µM*,i,14%,i,-6%
CC(=O)Nc1c(C)nn(-c2ccccc2)c1N1CCC(C(=O)NCc2ccc(Cl)cc2)CC1,28%,i,nt,i,nt
CC(C)NC(=O)N(C)C[C@@H]1Oc2c(NC(=O)Nc3ccccc3)cccc2C(=O)N([C@H](C)CO)C[C@H]1C,-12%,i,-1%,i,nt
CC(=O)Nc1ccc(/C=C/C(=O)c2ccc(-n3nncc3-c3ccccc3)cc2)cc1,nt,nt,7%,nt,nt
O=C(COC(=O)c1ncc(Cl)c(Cl)c1Cl)Nc1ccc(Cl)cn1,14%,i,-2%,i,-4%
NC(=S)N/N=C1\c2ccccc2-c2c(C(=O)O)cccc21,-4%,i,-1%,i,3%
COC(=O)Nc1ccc(S(=O)(=O)NC2CCCCC2)cc1,3%,i,2%,i,1%
COc1nc2ccccc2nc1N1CCN(Cc2ccc3c(c2)OCO3)CC1,14µM*,i,1%,i,7%
Cc1nc(Sc2ccccc2)c(C#N)cc1-c1ccccc1,1%,i,-9%,i,3%
CCOC(=O)c1cn2nc(SCc3ccccc3)nc2nc1C,16µM*,i,1%,i,-2%
O=C(Nc1ccc(Cl)c(Cl)c1)N1N=CCC1c1ccccc1 (configuration not stated),22µM*,?,-16%,i,6%
Cn1ccc2c(-c3ccc(CO)cc3)cc3c(c21)C1CCC3O1 (configuration not stated),12%,i,?,i,nt
CS(=O)(=O)NC1c2cccc3cccc(c23)C1N1CCOCC1 (configuration not stated),-16%,i,-5%,i,-3%
CCOc1cccc2sc(N(CCN(CC)CC)C(=O)c3ccco3)nc12,-27%,i,nt,i,nt
CCN(C(=O)C1CCCN(c2ncnc3c2nc2n3CCCCC2)C1)c1cccc(Cl)c1 (configuration not stated),25µM*,?,-14%,i,18%
CCOc1ccc(C(=O)NCCc2sc(-c3ccc(OC)c(OC)c3)nc2C)cc1,16µM*,i,-15%,i,nt
Cc1ccc(S(=O)(=O)C(CNS(=O)(=O)c2ccc(F)c(C)c2)c2cccs2)cc1 (configuration not stated),?,i,nt,i,nt
COc1ccc(C(=O)NC2CCCc3c2cnn3-c2ccccc2F)o1 (configuration not stated),-7%,i,-5%,i,4%
Cc1cccc(C)c1NC(=O)CSc1nnc(-c2ccco2)c(-c2ccco2)n1,22µM*,i,7%,i,2%
COc1cnc(-c2ccccn2)nc1Sc1ccc(F)cc1,-19%,i,9%,10µM*,7%
SMILES,TDP43 rescue,FUS yeast rescue,aSyn yeast inh,Abeta rescue,Mito fusion act
Cc1nc([N+](=O)[O-])c(Br)n1CC(=O)c1ccc2ccccc2c1,16µM*,14µM*,1%,i,-4%
O=C(NC(=S)NC1CCCCCC1)c1cncc(Br)c1,16µM*,nt,-14%,?,7%
COc1cccc(Cn2c(=O)n(CC3CCC(C(=O)N4CCCCC4)CC3)c(=O)c3sccc32)c1 (configuration not stated),?,20µM*,nt,i,nt
Clc1ccc(SCNc2ccccc2Cl)cc1,-8%,i,-17%,i,14%
CC(=O)c1ccc(OC(=O)CN2C(=O)c3ccccc3C2=O)cc1,15%,i,11%,i,6%
O=C(C1CCCCC1)N(Cc1cccnc1)c1nc2ccc(F)cc2s1,?,i,nt,i,nt
O=C(C[C@@H]1C/C=C\CCC(=O)O[C@H](c2ccccc2)CNC1=O)N[C@H](CO)Cc1ccccc1,22%,i,-2%,i,nt
COc1ccc(C(=O)NC(=S)NNC(=O)Cc2cccs2)cc1,10µM*,i,10µM*,8.9µM*,-7%
O=C(NCc1ccc(C(F)(F)F)cc1)c1cccc2c(-c3ccc(F)c(F)c3)coc12,0%,i,10%,i,nt
COc1ccc(C(=O)CC2(O)C(=O)N(CCc3ccccc3)c3ccc(Br)cc32)cc1OC (configuration not stated),?,?,nt,i,nt
Cc1ccc(C2(c3ccccc3)NC(=O)N(CC(=O)NC3(C#N)CCCC3)C2=O)cc1C (configuration not stated),-10%,i,1%[1.84 µM],i,-4%
Cc1ccc2c(c1)N(C(=O)NCc1ccccc1)CCO2,18µM*,i,nt,i,nt
O=C(COC(=O)c1ccccc1Br)Nc1ccc2[nH]c(=O)[nH]c2c1,2%,i,2%,i,-1%
O=C(NCc1ccc(F)cc1)c1cc2cccc3c2n1CCS3,14µM*,i,nt,i,nt
Cc1ccc(S(=O)(=O)N2[C@@H](c3cccc(Cl)c3)C(C(=O)OC(C)(C)C)=CC[C@H]2c2cccc(Cl)c2)cc1,1%,i,0%,i,nt
